4 sequences from paper PMC11006913 can be followed below.

Where a chain is given by its changes, count along the chain named.

Common to all, as to assay: PBM; 200 nM protein, PBS
Holding throughout (conditions): dsDNA, one strand shown

Assay [1] has as its target T1, SIX6 (Homo sapiens, UniProt O95475 114-200, L167I).
T1 sequence: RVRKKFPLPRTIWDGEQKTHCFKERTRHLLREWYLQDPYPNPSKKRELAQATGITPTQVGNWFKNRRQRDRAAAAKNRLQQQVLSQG

For assay [2], the target named is T2, SIX6 (Homo sapiens, UniProt O95475 114-200, L143V).
T2 sequence: T1 sequence with L30V, I54L

Assay [3] deals with PRRX1 (Homo sapiens, UniProt P54821 80-166, F113S).
Assay [4] concerns the target T3, SIX6 (Homo sapiens, UniProt O95475 114-200, H141N).
T3 sequence: T1 sequence with H28N, I54L

In assay [5] the target is T4, SIX6 (Homo sapiens, UniProt O95475 114-200, T165P).
T4 sequence: T1 sequence with T52P, I54L

Assay [6] concerns the target T5, SIX6 (Homo sapiens, UniProt O95475 114-200, L167M).
T5 sequence: T1 sequence with I54M

The target of assay [7] is T6, SIX6 (Homo sapiens, UniProt O95475 114-200, L143M).
T6 sequence: T1 sequence with L30M, I54L

The target of assay [8] is T7, SIX6 (Homo sapiens, UniProt O95475 114-200, L143I).
T7 sequence: T1 sequence with L30I, I54L

Assay [9] concerns the target T8, SIX6 (Homo sapiens, UniProt O95475 114-200, T165G).
T8 sequence: T1 sequence with T52G, I54L

Assay [10] concerns the target T9, SIX6 (Homo sapiens, UniProt O95475 114-200, T139Q).
T9 sequence: T1 sequence with T26Q, I54L

Assay [11] addresses T10, SIX6 (Homo sapiens, UniProt O95475 114-200, T165A).
T10 sequence: T1 sequence with T52A, I54L

The target of assay [12] is T11, SIX6 (Homo sapiens, UniProt O95475 114-200, L167V).
T11 sequence: T1 sequence with I54V

For assay [13], the target named is T12, SIX6 (Homo sapiens, UniProt O95475 114-200).
T12 sequence: T1 sequence with I54L

Assay [14] deals with T13, SIX6 (Homo sapiens, UniProt O95475 114-200, T165I).
T13 sequence: T1 sequence with T52I, I54L

Assay [15] deals with PRRX1 (Homo sapiens, UniProt P54821 80-166).
The target of assay [16] is ALX3 (Homo sapiens, UniProt O95076 139-225, N203Q).
Assay [17] deals with ALX3 (Homo sapiens, UniProt O95076 139-225).
The target of assay [18] is ALX3 (Homo sapiens, UniProt O95076 139-225, L168Q).
Assay [19] has as its target ALX3 (Homo sapiens, UniProt O95076 139-225, L168V).
For assay [20], the target named is ALX3 (Homo sapiens, UniProt O95076 139-225, N203S).
Assay [21] concerns the target HOXA2 (Homo sapiens, UniProt O43364 129-215, R185T).
Assay [22] addresses HOXA2 (Homo sapiens, UniProt O43364 129-215, R185K).
The target of assay [23] is HOXA2 (Homo sapiens, UniProt O43364 129-215, Y150S).
Assay [24] deals with HOXA2 (Homo sapiens, UniProt O43364 129-215).
HOXA2 (Homo sapiens, UniProt O43364 129-215), sequence (O43364 129-215): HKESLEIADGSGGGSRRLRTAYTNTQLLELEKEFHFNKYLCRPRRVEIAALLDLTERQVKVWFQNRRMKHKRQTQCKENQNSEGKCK

PRRX1 (Homo sapiens, UniProt P54821 80-166, F113S), sequence (P54821 80-166 F113S): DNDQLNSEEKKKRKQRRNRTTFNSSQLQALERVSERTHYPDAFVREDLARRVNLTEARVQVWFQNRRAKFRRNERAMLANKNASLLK
PRRX1 (Homo sapiens, UniProt P54821 80-166), sequence (P54821 80-166): as the sequence (P54821 80-166 F113S) above, with S34F counted along it
ALX3 (Homo sapiens, UniProt O95076 139-225, N203Q), sequence (O95076 139-225 N203Q): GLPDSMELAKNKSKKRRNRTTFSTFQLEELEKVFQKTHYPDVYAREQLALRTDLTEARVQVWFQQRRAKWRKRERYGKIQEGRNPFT
HOXA2 (Homo sapiens, UniProt O43364 129-215, R185K), sequence (O43364 129-215 R185K): as the sequence (O43364 129-215) above, with R57K counted along it
ALX3 (Homo sapiens, UniProt O95076 139-225), sequence (O95076 139-225): as the sequence (O95076 139-225 N203Q) above, with Q65N counted along it
HOXA2 (Homo sapiens, UniProt O43364 129-215, R185T), sequence (O43364 129-215 R185T): as the sequence (O43364 129-215) above, with R57T counted along it
HOXA2 (Homo sapiens, UniProt O43364 129-215, Y150S), sequence (O43364 129-215 Y150S): as the sequence (O43364 129-215) above, with Y22S counted along it
ALX3 (Homo sapiens, UniProt O95076 139-225, L168V), sequence (O95076 139-225 L168V): as the sequence (O95076 139-225 N203Q) above, with L30V, Q65N counted along it
ALX3 (Homo sapiens, UniProt O95076 139-225, N203S), sequence (O95076 139-225 N203S): as the sequence (O95076 139-225 N203Q) above, with Q65S counted along it
ALX3 (Homo sapiens, UniProt O95076 139-225, L168Q), sequence (O95076 139-225 L168Q): as the sequence (O95076 139-225 N203Q) above, with L30Q, Q65N counted along it

In the case of CCCTCGGC, the binding signal with SIX6 [1] is 9.06 upbm affinity estimate (log intensity, higher = more binding, comparable within an allelic series); in the assay with SIX6 [2], 8.91 upbm affinity estimate (log intensity, higher = more binding, comparable within an allelic series); in the assay with PRRX1 [3], 9.22 upbm affinity estimate (log intensity, higher = more binding, comparable within an allelic series); with SIX6 [4], 9.09 upbm affinity estimate (log intensity, higher = more binding, comparable within an allelic series); in the assay with SIX6 [5], 8.86 upbm affinity estimate (log intensity, higher = more binding, comparable within an allelic series); with SIX6 [6] it was 9.04 upbm affinity estimate (log intensity, higher = more binding, comparable within an allelic series). Further, the binding signal with SIX6 [7] is 9.07 upbm affinity estimate (log intensity, higher = more binding, comparable within an allelic series); with SIX6 [8], 8.97 upbm affinity estimate (log intensity, higher = more binding, comparable within an allelic series); with SIX6 [9] it was 9.07 upbm affinity estimate (log intensity, higher = more binding, comparable within an allelic series); with SIX6 [10], 9.11 upbm affinity estimate (log intensity, higher = more binding, comparable within an allelic series); with SIX6 [11], 8.99 upbm affinity estimate (log intensity, higher = more binding, comparable within an allelic series); with SIX6 [12], 8.92 upbm affinity estimate (log intensity, higher = more binding, comparable within an allelic series). Besides, the binding signal in the assay with SIX6 [13] is 9.04 upbm affinity estimate (log intensity, higher = more binding, comparable within an allelic series); with SIX6 [14] it was 9.03 upbm affinity estimate (log intensity, higher = more binding, comparable within an allelic series); with PRRX1 [15], 9.48 upbm affinity estimate (log intensity, higher = more binding, comparable within an allelic series).
In the case of AGGCGCCC, the binding signal is 8.71 upbm affinity estimate (log intensity, higher = more binding, comparable within an allelic series) with SIX6 [1]; 8.6 upbm affinity estimate (log intensity, higher = more binding, comparable within an allelic series) in the assay with SIX6 [2]; 8.7 upbm affinity estimate (log intensity, higher = more binding, comparable within an allelic series) in the assay with SIX6 [4]; 8.77 upbm affinity estimate (log intensity, higher = more binding, comparable within an allelic series) with SIX6 [5]; 8.76 upbm affinity estimate (log intensity, higher = more binding, comparable within an allelic series) with SIX6 [6]; 8.63 upbm affinity estimate (log intensity, higher = more binding, comparable within an allelic series) in the assay with SIX6 [7]. Moreover, the binding signal in the assay with SIX6 [8] is 8.66 upbm affinity estimate (log intensity, higher = more binding, comparable within an allelic series); in the assay with SIX6 [9], 8.66 upbm affinity estimate (log intensity, higher = more binding, comparable within an allelic series); with SIX6 [10] it was 8.66 upbm affinity estimate (log intensity, higher = more binding, comparable within an allelic series); in the assay with ALX3 [16], 7.72 upbm affinity estimate (log intensity, higher = more binding, comparable within an allelic series); with SIX6 [11], 8.69 upbm affinity estimate (log intensity, higher = more binding, comparable within an allelic series); in the assay with SIX6 [12], 8.65 upbm affinity estimate (log intensity, higher = more binding, comparable within an allelic series). In addition, the binding signal with ALX3 [17] was 7.55 upbm affinity estimate (log intensity, higher = more binding, comparable within an allelic series); in the assay with SIX6 [13], 8.6 upbm affinity estimate (log intensity, higher = more binding, comparable within an allelic series); with ALX3 [18] it was 7.7 upbm affinity estimate (log intensity, higher = more binding, comparable within an allelic series); with SIX6 [14], 8.7 upbm affinity estimate (log intensity, higher = more binding, comparable within an allelic series); with ALX3 [19], 7.59 upbm affinity estimate (log intensity, higher = more binding, comparable within an allelic series); with ALX3 [20] it was 7.72 upbm affinity estimate (log intensity, higher = more binding, comparable within an allelic series).
Regarding GCCCTGCC, the binding signal in the assay with SIX6 [1] was 8.89 upbm affinity estimate (log intensity, higher = more binding, comparable within an allelic series); with SIX6 [2], 8.78 upbm affinity estimate (log intensity, higher = more binding, comparable within an allelic series); in the assay with SIX6 [4], 8.91 upbm affinity estimate (log intensity, higher = more binding, comparable within an allelic series); with SIX6 [5], 8.91 upbm affinity estimate (log intensity, higher = more binding, comparable within an allelic series); in the assay with SIX6 [6] it was 8.87 upbm affinity estimate (log intensity, higher = more binding, comparable within an allelic series); in the assay with SIX6 [7], 8.9 upbm affinity estimate (log intensity, higher = more binding, comparable within an allelic series). The binding signal in the assay with SIX6 [8] was 8.84 upbm affinity estimate (log intensity, higher = more binding, comparable within an allelic series); with SIX6 [9] it was 8.91 upbm affinity estimate (log intensity, higher = more binding, comparable within an allelic series); with HOXA2 [21] it was 6.93 upbm affinity estimate (log intensity, higher = more binding, comparable within an allelic series); in the assay with SIX6 [10] it was 9.01 upbm affinity estimate (log intensity, higher = more binding, comparable within an allelic series); with SIX6 [11], 8.99 upbm affinity estimate (log intensity, higher = more binding, comparable within an allelic series); in the assay with HOXA2 [22], 10.3 upbm affinity estimate (log intensity, higher = more binding, comparable within an allelic series). The binding signal in the assay with SIX6 [12] is 8.94 upbm affinity estimate (log intensity, higher = more binding, comparable within an allelic series); in the assay with SIX6 [13] it was 8.87 upbm affinity estimate (log intensity, higher = more binding, comparable within an allelic series); in the assay with SIX6 [14], 8.85 upbm affinity estimate (log intensity, higher = more binding, comparable within an allelic series); with HOXA2 [23] it was 10.4 upbm affinity estimate (log intensity, higher = more binding, comparable within an allelic series); with HOXA2 [24], 7.06 upbm affinity estimate (log intensity, higher = more binding, comparable within an allelic series).
In the case of CGGGAAGC, the binding signal is 9.04 upbm affinity estimate (log intensity, higher = more binding, comparable within an allelic series) with SIX6 [1]; 8.99 upbm affinity estimate (log intensity, higher = more binding, comparable within an allelic series) with SIX6 [2]; 9.35 upbm affinity estimate (log intensity, higher = more binding, comparable within an allelic series) with PRRX1 [3]; 9 upbm affinity estimate (log intensity, higher = more binding, comparable within an allelic series) with SIX6 [4]; 9.05 upbm affinity estimate (log intensity, higher = more binding, comparable within an allelic series) in the assay with SIX6 [5]; 9.01 upbm affinity estimate (log intensity, higher = more binding, comparable within an allelic series) with SIX6 [6]. Further, the binding signal in the assay with SIX6 [7] is 8.96 upbm affinity estimate (log intensity, higher = more binding, comparable within an allelic series); with SIX6 [8] it was 9.03 upbm affinity estimate (log intensity, higher = more binding, comparable within an allelic series); with SIX6 [9], 9.03 upbm affinity estimate (log intensity, higher = more binding, comparable within an allelic series); with SIX6 [10], 9.07 upbm affinity estimate (log intensity, higher = more binding, comparable within an allelic series); with SIX6 [11] it was 9.03 upbm affinity estimate (log intensity, higher = more binding, comparable within an allelic series); in the assay with SIX6 [12], 9.01 upbm affinity estimate (log intensity, higher = more binding, comparable within an allelic series). For the same sequence, the binding signal with SIX6 [13] was 8.93 upbm affinity estimate (log intensity, higher = more binding, comparable within an allelic series); with SIX6 [14], 8.99 upbm affinity estimate (log intensity, higher = more binding, comparable within an allelic series); with PRRX1 [15], 9.64 upbm affinity estimate (log intensity, higher = more binding, comparable within an allelic series).
